# Results as given in PubChem BioAssay.
# Several values for one entry are separate records, joined by “and”; a condition that tells them apart may be missing. Equal values may be shown once. Activity calls are given as the source filed them. How the calls were made is not given here.
# Target: Pantothenate synthetase (Mycobacterium tuberculosis (strain ATCC 25618 / H37Rv)) (UniProt P9WIL5)
# Experiment: Coupled enzyme confirmation of inhibitors against recombinant Mtb PanC (AID 375);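 further: 0% = full reaction with vehicle and 100% = no enzyme background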
# Details: coupled enzyme assay; at 10 µM, stronger effect = higher value
# Pantothenate synthetase (Mycobacterium tuberculosis (strain ATCC 25618 / H37Rv)), sequence (P9WIL5 whole entry, looked up): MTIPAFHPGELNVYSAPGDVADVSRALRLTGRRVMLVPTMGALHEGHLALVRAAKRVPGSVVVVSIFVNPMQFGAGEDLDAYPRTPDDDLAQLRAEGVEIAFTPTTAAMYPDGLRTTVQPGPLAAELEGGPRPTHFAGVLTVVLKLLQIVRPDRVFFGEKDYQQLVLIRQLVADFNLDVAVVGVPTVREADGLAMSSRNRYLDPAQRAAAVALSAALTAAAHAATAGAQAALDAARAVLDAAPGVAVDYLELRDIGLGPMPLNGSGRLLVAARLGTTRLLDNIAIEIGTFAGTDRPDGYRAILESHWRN
row,Compound,inhibition
1,Cn1cc(CN2CCc3ccccc3C2)c2ccccc21,9% (inactive)
2,CC1CC(C)CN(CCCNC(=O)c2ccc3c(c2)NC(=O)C(N2CCCCC2)S3)C1 (stereo not given),0% (inactive)
3,Cn1c(C(=O)NCCCN2CCCCCC2)cc2c(=O)n(C)c3ccccc3c21,0% (inactive)
4,Cc1cccc(NCc2ccccc2O)c1,3% (inactive)
5,CCOc1ccccc1C(=O)NCCC(=O)O,2% (inactive)
6,Cc1cccc(NC(=O)c2cc3ccccc3o2)c1,5% (inactive)
7,O=C(CSc1nnc(-c2ccco2)n1CC1CCCO1)NC1CCCC1 (stereo not given),0% (inactive)
8,Cc1ccc(C)c(CSc2nnc(CCN)o2)c1,0% (inactive)
9,CC1=C(n2nnc3ccccc32)C(c2ccccc2)C(C#N)=C(N)O1 (stereo not given),5% (inactive)
10,COc1cc(OC)c(OC)cc1CN(C)CCc1ccccn1,3% (inactive)
11,Cc1ccc(C)c(N2CCN(C(=O)c3ccc(CS(=O)(=O)c4ccccc4C)o3)CC2)c1,8% (inactive)
12,CCC(C)(C)n1nnnc1C(c1ccc(OC)c(OC)c1)N1CCN(c2ccc(F)cc2)CC1 (stereo not given),0% (inactive)
13,O=C1C(CCS(=O)c2ccccc2)C(=O)N(c2ccccc2)N1c1ccccc1 (stereo not given),0% (inactive)
14,CCOC(=O)N1CCN(C(=O)C2c3cc(OC)c(OC)cc3C(=O)N3CCc4ccccc4C23)CC1 (stereo not given),4% (inactive)
15,CCCOc1ccc(OCCSc2ncccn2)cc1,0% (inactive)
16,COc1cccc(C2CC(=O)Nc3c2c(=O)n(C)c(=O)n3C)c1OC (stereo not given),6% (inactive)
17,CC(C)CCNC(=O)C1CCN(C(=O)N(C)C)CC1,0% (inactive)
18,CN(C)C(=O)Oc1cccc([N+](C)(C)C)c1,9% (inactive) and 0% (inactive)
19,COc1ccc(-c2noc(CCCOc3ccccc3)n2)cc1OC,7% (inactive)
20,CC(=O)OCC(=O)c1ccc2ccn(C(C)=O)c2c1,3% (inactive)

row,Compound,inhibition
1,O=S(=O)(NCC1CCCO1)c1cccc(C(F)(F)F)c1 (stereo not given),0% (inactive)
2,CCOC(=O)c1ccc(NS(=O)C23CC4CC(CC(C4)C2)C3)cc1 (stereo not given),8% (inactive)
3,CC(C)=CCCC(C)CN(C)CCc1ccccn1 (stereo not given),0% (inactive)
4,O=S(=O)(c1ccccc1)N1CCSC1c1ccco1 (stereo not given),3% (inactive)
5,C=CCSc1nnc(Cc2c(C)[nH]c3ccccc23)o1,0% (inactive)
6,C=CCn1c(-c2cccs2)nc2nc3ccccc3nc21,0% (inactive)
7,CCOC(=O)N1CCC(NC(=O)Cc2ccc(-n3c(=O)[nH]c4ccccc4c3=O)cc2)CC1,3% (inactive)
8,CC(=O)Nc1ccc(NS(=O)(=O)c2ccc(Cl)c(C(=O)O)c2)cc1,1% (inactive)
9,Cc1onc(-c2ccccc2Cl)c1C(=O)Nc1cccnc1,5% (inactive)
10,O=C1CC(C2CCCO2)C(=O)N1Cc1ccccc1 (stereo not given),0% (inactive)
11,Cc1nc(CNS(=O)(=O)c2cccc(F)c2)cs1,0% (inactive)
12,CC(=O)c1c(C)oc2ccc(NS(=O)(=O)c3ccc(O)c(C(=O)O)c3)cc12,4% (inactive)
13,CCN(CC)S(=O)(=O)c1ccc2oc(SCc3ccc(F)cc3)nc2c1,5% (inactive)
14,COCCn1c(COc2ccc(Cl)cc2)nnc1SCC(N)=O,0% (inactive)
15,Clc1ccc2c(c1)C(N1CCNCC1)=Nc1ccccc1O2,8% (inactive)
16,Cc1nc(-c2cnn(-c3ccccc3)c2)c2cc(C)oc2n1,2% (inactive)
17,O=C(C1CCN(c2nnc(-n3cccc3)s2)CC1)N1CCOCC1,0% (inactive)
18,Cc1c(Cl)cccc1NC(=O)CCN1CCCCC1,0% (inactive)
19,CC(Oc1ccc(Cl)cc1Cl)C(=O)Nc1ncccn1 (stereo not given),0% (inactive)
20,O=C(Nc1ccc(N2CCN(Cc3ccccc3Cl)CC2)cc1)c1cccnc1,4% (inactive)
